# Results filed as inconclusive are left out. Values without a mark were called inactive. The source made the active and inactive calls. Calls come from the whole dose curve; as a rule, active = well fitted inhibition curve with a large enough effect; inconclusive = small, poorly fitted or top-dose-only effect; inactive = no such curve, though single readings can be large or run the other way.
# Target: Cytochrome P450 2C9 (Homo sapiens) (UniProt P11712)
# Assay: qHTS Assay for Inhibitors and Substrates of Cytochrome P450 2C9 (AID 883); note: nearly all actives have a fitted effect of over 60% in size
# Details: recombinant CYP2C9, luciferin-H luminescence, 60 min; series mostly up to 57.1 µM; activity change, negative = inhibition: at the top concentration
# Protocol: NIH Molecular Libraries Screening Centers Network [MLSCN] NIH Chemical Genomics Center [NCGC] MLSCN Grant: None NCGC Assay Overview: The P450 gene superfamily is involved in the metabolism and clearance of xenobiotics. This assay used human CYP2C9 to measure the hydroxylation of deoxyluciferin (Luciferin-H; P450 Glo-Buffer) to luciferin. The luciferin is then measured by luminescence after the addition of a luciferase detection reagent. Luciferin-H concentration in the assay was equal to its Michaelis constant KM for CYP2C9. Inhibitors and some substrates limit the production of luciferin, and decrease measured luminescence.
# NCGC Assay Protocol Summary: Two uL of enzyme and substrate mix (final concentrations: 10nM CYP2C9, 100uM Luciferin-H, 25mM KPO4) were dispensed into a white, solid bottom 1536-well microtiter plate. 23nL of compound was transferred by a pin tool. The plate was incubated at 37C for 10 min. Two uL of an NADPH regeneration solution (Promega supplied reagent) was dispensed and the reaction was allowed to continue for 60 min at 37C. Then the reaction was stopped by reconstituted P450 Glo-Buffer. After another 20 min of incubation the plate was read on the ViewLux (Perkin Elmer) at 60 sec exposure and 2x2 binning. This protocol was carried out with Promega-Glo reagents and further information can be found at http://www.promega.com/tbs/tb325/tb325.pdf. Data were normalized to the to AC100 inhibition (57uM sulphaphenazole). Keywords: P450, CYP2C9, Luciferase, MLSMR, MLSCN, NIH Roadmap, qHTS, NCGC
# % is set by controls: 0 for no effect and ±100 for the full control effect; potency is the fitted concentration of half-maximal effect.
# Chain of Cytochrome P450 2C9 (Homo sapiens) (P11712 whole entry, looked up): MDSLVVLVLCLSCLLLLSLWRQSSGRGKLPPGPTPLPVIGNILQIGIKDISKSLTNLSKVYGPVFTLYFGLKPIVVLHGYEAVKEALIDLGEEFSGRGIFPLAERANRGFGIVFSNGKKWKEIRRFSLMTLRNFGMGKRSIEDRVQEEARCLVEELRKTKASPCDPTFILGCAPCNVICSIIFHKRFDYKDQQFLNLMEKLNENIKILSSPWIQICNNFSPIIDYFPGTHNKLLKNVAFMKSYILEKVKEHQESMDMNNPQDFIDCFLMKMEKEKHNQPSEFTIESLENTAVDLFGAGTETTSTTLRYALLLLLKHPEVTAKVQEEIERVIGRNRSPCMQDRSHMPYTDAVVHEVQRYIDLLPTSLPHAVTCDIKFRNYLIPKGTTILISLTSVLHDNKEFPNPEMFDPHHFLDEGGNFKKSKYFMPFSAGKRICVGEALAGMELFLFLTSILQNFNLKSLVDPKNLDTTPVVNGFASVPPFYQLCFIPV
SMILES,Potency,"activity change, negative = inhibition [%]"
COC(=O)[C@@]1(Cc2ccccc2)[C@H]2c3cc(C(=O)N(C)C)n(Cc4ccsc4Br)c3C[C@H]2CN1C(=O)c1ccccc1,3.98 µM (active),
COc1cc([C@@H]2Oc3cc([C@H]4Oc5cc(O)cc(O)c5C(=O)[C@H]4O)ccc3O[C@H]2CO)ccc1O,2.51 µM (active),
COc1cc2c(cc1OC)C(=O)N(C)CC2,,-12.2
COC(=O)[C@@]1(Cc2ccc(OC)cc2)[C@H]2c3cc(C(=O)N4CCCC4)n(Cc4cc(F)cc5c4OCOC5)c3C[C@H]2CN1C(=O)c1ccccc1,6.31 µM (active),
O=c1c(O)c(-c2ccc(O)c(O)c2)oc2c(OC[C@H]3O[C@@H](O)[C@@H](O)[C@H](O)[C@@H]3O)c(O)cc(O)c12,,-9.85
CC1(C)[C@@H](O)CC[C@@]2(C)[C@H]1CC[C@]1(C)[C@H]2C(=O)C=C2[C@@H]3C[C@@](C)(C(=O)O)CC[C@]3(C)CC[C@@]21C,,1.7
OC[C@@H]1O[C@@H](n2cnc3c(NCCc4ccccc4)ncnc32)[C@@H](O)[C@H]1O,,-21
Cc1cc(C(=O)N[C@@H](c2ccccc2)[C@]2(C)C[C@H]2[C@@H](C)C(=O)Nc2ccc3ccccc3c2)n(C)n1,3.98 µM (active),
O=c1cc(-c2cccc(O)c2O)oc2ccccc12,12.6 µM (active),
CC(C)C[C@@H](CC(=O)N[C@@H](CCC(=O)O)CC(=O)O)NC(=O)[C@@H]1CCCC[C@H]1NC(=O)C[C@H](CCCN)NC(=O)C[C@H](Cc1ccccc1)NC(=O)[C@@H]1CNCC[C@H]1N,,11.1
CCCC[C@@H]1C[C@H]1C(NC(=O)c1ccco1)c1ccc(-c2ccccc2)cc1 (stereo not given in full),3.16 µM (active),
O=C1C[C@H](c2ccccc2)Oc2cc(O)cc(O)c21,12.6 µM (active),
CCC/C=C(\CCC)C(NC(=O)OCC(C)C)c1ccc(C(=O)OC)cc1 (stereo not given),3.98 µM (active),
CCCCCCN(C(=O)CCCCCN1C(=O)NC(c2ccc(-c3ccccc3)cc2)C(C(=O)OCc2ccccc2)=C1C)C(C(=O)NCCCC)c1ccc(OCC(=O)OC)c(C(=O)OC)c1 (stereo not given),0.158 µM (active),
CC1=C(\C=C/C(C)=C/C=C\C(C)=C\CO)C(C)(C)CCC1,,-20.3
O=C1C=CC2=C3c4cc(O)c(O)cc4C[C@@]3(O)COC2=C1O,3.98 µM (active),
CC(C)[C@@H](CC(=O)N[C@@H]1CCCC[C@H]1C(=O)N[C@H](CC(=O)N[C@@H](CCC(=O)O)CC(=O)O)Cc1c[nH]c2ccccc12)NC(=O)C[C@H](Cc1c[nH]c2ccccc12)NC(=O)[C@@H]1CNCC[C@H]1N,,-26.8
CC(C)[C@@H](CC(=O)N[C@@H]1CCNC[C@H]1C(=O)N[C@H](CC(=O)N[C@@H](CCC(=O)O)CC(=O)O)Cc1c[nH]c2ccccc12)NC(=O)C[C@H](Cc1c[nH]c2ccccc12)NC(=O)[C@@H]1CCCC[C@H]1N,,-20
CC(C)C[C@@H](CC(=O)N[C@H](CC(=O)N[C@@H]1CCNC[C@H]1C(=O)N[C@H](CC(=O)N[C@@H](CCC(=O)O)CC(=O)O)Cc1ccccc1)C(C)C)NC(=O)[C@@H]1CNCC[C@H]1N,,-24.1
CC(C)[C@@H](CC(=O)N[C@@H]1CCNC[C@H]1C(=O)N[C@H](CC(=O)N[C@@H](CCC(=O)O)CC(=O)O)Cc1c[nH]c2ccccc12)NC(=O)C[C@H](Cc1ccccc1)NC(=O)[C@@H]1CNCC[C@H]1N,,8.07

SMILES,Potency,"activity change, negative = inhibition [%]"
COc1ccc(NC(=O)/C=C\c2ccc(Cl)cc2)cc1,,6.37
CC(C)C[C@@H](CC(=O)N[C@@H](CCC(=O)O)CC(=O)O)NC(=O)[C@@H]1CNCC[C@H]1NC(=O)C[C@@H](NC(=O)C[C@H](Cc1c[nH]c2ccccc12)NC(=O)[C@@H]1CNCC[C@H]1N)C(C)C,,-7.93
Cc1ccc(C[C@H](Cc2nc3ccccc3[nH]2)c2nc3ccccc3[nH]2)cc1,12.6 µM (active),
CC(C)C[C@@H](CC(=O)N[C@@H](CCC(=O)O)CC(=O)O)NC(=O)[C@@H]1CNCC[C@H]1NC(=O)C[C@H](CCCN)NC(=O)C[C@H](Cc1ccccc1)NC(=O)[C@@H]1CNCC[C@H]1N,,-11.5
CC(C)C[C@@H](CC(=O)N[C@@H](CCC(=O)O)CC(=O)O)NC(=O)[C@@H]1CCCC[C@H]1NC(=O)C[C@H](CCCN)NC(=O)C[C@H](CO)NC(=O)[C@@H]1CCCC[C@H]1N,,120
CC(C)[C@@H](CC(=O)N[C@@H]1CCNC[C@H]1C(=O)N[C@H](CC(=O)N[C@@H](CCC(=O)O)CC(=O)O)Cc1ccccc1)NC(=O)C[C@H](Cc1c[nH]c2ccccc12)NC(=O)[C@@H]1CNCC[C@H]1N,,-4.35
CCCCCC1=C2CNC(CC(C)C)(C(=O)OC)C=C2C(C)C1=O (stereo not given),3.16 µM (active),
CCCC[C@@H]1C[C@H]1C(NC(=O)c1cccs1)c1ccc(-c2ccccc2)cc1 (stereo not given in full),1.58 µM (active),
CC(=O)Oc1cc(OC(C)=O)c2c(=O)cc(-c3ccc(OC(C)=O)c(OC(C)=O)c3)oc2c1,,-19.5
CC(C)[C@@H](CC(=O)N[C@@H]1CCCC[C@H]1C(=O)N[C@H](CC(=O)N[C@@H](CCC(=O)O)CC(=O)O)Cc1ccccc1)NC(=O)C[C@H](Cc1c[nH]c2ccccc12)NC(=O)[C@@H]1CCCC[C@H]1N,,5.23
COC(=O)[C@@]1(Cc2ccccc2)[C@H]2c3cc(C(=O)N4CCCC4)n(Cc4ccc(OC)c(OC)c4)c3C[C@H]2CN1C(=O)c1ccccc1,1.26 µM (active),
COC(=O)[C@@]1(Cc2ccc(OC)cc2)[C@H]2c3cc(C(=O)N(C)C)[nH]c3C[C@H]2CN1C(=O)c1ccccc1,3.98 µM (active),
C=C/C(=C\C)C[C@@H](CC(=O)N[C@@H](CCC(=O)O)CC(=O)O)NC(=O)[C@@H]1CNCC[C@H]1NC(=O)C[C@@H](NC(=O)C[C@H](Cc1ccccc1)NC(=O)[C@@H]1CCCC[C@H]1N)C(C)C,,-21.6
C[C@@H](C(=O)Nc1ccc2ccccc2c1)[C@H]1C[C@]1(C)[C@H](NC(=O)OCc1ccccc1)c1ccccc1,1.58 µM (active),
C=C(CO)[C@H]1Cc2c(ccc3c2O[C@H]2COc4cc(OC)c(OC)cc4[C@@H]2C3=O)O1,,-20
COC(=O)[C@H](C)[C@@H]1C[C@@]1(C)[C@@H](NC(=O)OCc1ccccc1)c1ccccc1,5.01 µM (active),
CC(C)[C@@H](CC(=O)N[C@@H]1CCCC[C@H]1C(=O)N[C@H](CC(=O)N[C@@H](CCC(=O)O)CC(=O)O)Cc1ccccc1)NC(=O)C[C@H](Cc1c[nH]c2ccccc12)NC(=O)[C@@H]1CNCC[C@H]1N,,-10.9
CC(C)C[C@@H](CC(=O)N[C@@H](CCC(=O)O)CC(=O)O)NC(=O)[C@@H]1CCCC[C@H]1NC(=O)C[C@@H](NC(=O)C[C@H](Cc1ccccc1)NC(=O)[C@@H]1CCCC[C@H]1N)C(C)C,,-6.44
CC(C)C[C@@H](CC(=O)N[C@H](CC(=O)N[C@@H]1CCCC[C@H]1C(=O)N[C@H](CC(=O)N[C@@H](CCC(=O)O)CC(=O)O)CC(C)C)C(C)C)NC(=O)[C@@H]1CNCC[C@H]1N,,-40.5
C=C1CC[C@@H](O)C/C1=C/C=C1\CCC[C@]2(C)[C@@H]1CC[C@H]2[C@@H](C)/C=C\[C@@H](C)C(C)C,20 µM (active),

# — PubChem BioAssay (NCATS)
